For seven compounds, growth results are on record in PubChem BioAssay (NCI).

Some test systems named below: NCI-H23 lung; NCI-H226 lung; NCI-H322M lung; HOP-62 NSCLC; NCI-H460 lung; HOP-92 NSCLC; NCI-H522 lung; A549/ATCC NSCLC; 786-0 renal; COLO 205 colon; DU-145 prostate; K-562 leukemia; MALME-3M melanoma; MDA-MB-231 breast; SF-268 CNS; SF-295 CNS; SF-539 CNS; M14 melanoma; RXF 393 renal.
What all share (assay): NCI-60 one-dose screen, 48 h (100 = growth as untreated, 0 = no growth, -100 = all killed)
Settings in all cases: 10 µM unless noted

Each structure is given as a SMILES string. The panel holds about 83,000 compounds, 20% with a hit somewhere; the sample as a whole holds those more often.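 The test compound was applied at a single concentration to cells in 96-well plates for 48 hours, and percent growth was recorded.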 Unmarked numbers belong to inactive results. Activity calls are given as the source filed them. Rule for the calls: active = growth percent below 10; inactive = the rest.

For `CCOC(=O)C1=C(C)N=C2Sc3cc(OC(F)(F)F)ccc3N2[C@H]1c1ccccn1`, the growth with NCI-H23 lung was 48.8%; in the test on NCI-H226 lung, 57.6%; with NCI-H322M lung it was 50.2%; in the test on HOP-62 NSCLC it was 47.6%; in the test on NCI-H460 lung, 15.2%; in the test on HOP-92 NSCLC, 68%. Moreover, the growth in the test on NCI-H522 lung is 48.5%; in the test with A549/ATCC NSCLC, 30.1%; in the test with 786-0 renal it was 59.1%; in the test with COLO 205 colon, 36.7%; with DU-145 prostate, 46.5%; in the test with K-562 leukemia, 21.9%. The growth in the test with MALME-3M melanoma is 59.1%; in the test with MDA-MB-231 breast, 53.9%; in the test on SF-268 CNS, 47.8%; in the test with SF-295 CNS, 22.2%; in the test with SF-539 CNS it was 41%; in the test with M14 melanoma, 27.3%.
Take `N#Cc1c(NC(=O)c2ccco2)[n+]([O-])c2cc(F)c(F)cc2[n+]1[O-]`: the growth was 82.7% with NCI-H23 lung; 103% in the test with NCI-H226 lung; 103% with NCI-H322M lung; 120% in the test with HOP-62 NSCLC; 106% in the test on NCI-H460 lung; -4.85% (active) with HOP-92 NSCLC. For the same compound, the growth with NCI-H522 lung is 59.2%; in the test on A549/ATCC NSCLC, 97.1%; in the test on 786-0 renal, 98.5%; in the test on COLO 205 colon it was 98.3%; in the test with DU-145 prostate, 76.1%; in the test with K-562 leukemia it was 56.6%. In addition, the growth with MALME-3M melanoma is 116%; with MDA-MB-231 breast it was 96.7%; with SF-268 CNS, 89.7%; with SF-295 CNS, 106%; in the test on SF-539 CNS it was 74.8%; in the test on M14 melanoma, 112%.
On to `CCc1nc2cc(F)c(/C=C/C(=O)NO)cc2c(=O)n1CCc1ccccc1`, for which the growth in the test on NCI-H23 lung is 25.9%; in the test with NCI-H226 lung, 32.7%; in the test with NCI-H322M lung, 23.1%; in the test with HOP-62 NSCLC it was 5.35% (active); in the test on NCI-H460 lung it was 7.49% (active); in the test on HOP-92 NSCLC, 15.5%. For the same compound, the growth in the test on NCI-H522 lung is -7.46% (active); in the test with A549/ATCC NSCLC, 14.9%; in the test with 786-0 renal, -5.29% (active); in the test on COLO 205 colon, -23.3% (active); in the test on DU-145 prostate it was 7.93% (active); in the test with K-562 leukemia it was 7.24% (active). In addition, the growth in the test with MDA-MB-231 breast is 15.4%; with RXF 393 renal it was -13.5% (active); with SF-268 CNS, 16%; in the test with SF-295 CNS, 11%; in the test on SF-539 CNS, 4.01% (active); in the test on M14 melanoma, 15.7%.
`CC(=O)Oc1ccccc1C(=O)N=C1[Se]CCN1C(=O)c1ccccc1OC(C)=O`: the growth was 0.294% (active) in the test on NCI-H23 lung; -48.4% (active) in the test on NCI-H226 lung; -21.7% (active) in the test with NCI-H322M lung; -48.1% (active) in the test with HOP-62 NSCLC; -7.43% (active) in the test on NCI-H460 lung; -72.4% (active) with HOP-92 NSCLC. Further, the growth in the test on NCI-H522 lung was -6.48% (active); with A549/ATCC NSCLC it was -52.6% (active); with 786-0 renal, -95.8% (active); in the test on COLO 205 colon, -26.9% (active); with DU-145 prostate, -44.2% (active); in the test with K-562 leukemia, 8.83% (active). Also, the growth in the test with MDA-MB-231 breast is -22.2% (active); in the test on RXF 393 renal, -72.5% (active); in the test on SF-268 CNS it was -77.1% (active); in the test with SF-295 CNS, -67.6% (active); in the test with SF-539 CNS, -79.4% (active); in the test on M14 melanoma, -57.7% (active).
As to `CCN(CC)CCCC(C)Nc1cc(-c2ccc(C(F)(F)F)cc2)c(C#N)c2nc3ccccc3n12` (stereo unspecified), the growth was 18.6% with NCI-H23 lung; -39.6% (active) in the test on NCI-H226 lung; 38.9% with NCI-H322M lung; 6.94% (active) with HOP-62 NSCLC; -18.8% (active) with NCI-H460 lung; 68.8% with HOP-92 NSCLC. Besides, the growth is 13.1% with NCI-H522 lung; 17.1% with A549/ATCC NSCLC; -83.3% (active) with 786-0 renal; -44.6% (active) with COLO 205 colon; 7.4% (active) in the test on DU-145 prostate; -46.1% (active) in the test on K-562 leukemia. Besides, the growth with MDA-MB-231 breast was -38% (active); in the test on RXF 393 renal it was -75.7% (active); with SF-268 CNS, 14.6%; in the test with SF-295 CNS it was -25.9% (active); in the test on SF-539 CNS, -75.1% (active); with M14 melanoma it was -69.6% (active).
As to `CSC1=C(N)C(=O)c2[nH]cc(CO)c2C1=N`, the growth with NCI-H23 lung was -29.3% (active); in the test on NCI-H226 lung, -65.3% (active); with NCI-H322M lung it was -97.2% (active); with HOP-62 NSCLC, -72.1% (active); in the test with NCI-H460 lung, -59.2% (active); in the test with HOP-92 NSCLC it was -71.7% (active). Further, the growth with NCI-H522 lung was -43.4% (active); with A549/ATCC NSCLC, -57.4% (active); in the test with 786-0 renal, -70.1% (active); in the test on COLO 205 colon, -77.6% (active); in the test on DU-145 prostate, -94.8% (active); in the test on K-562 leukemia it was -24.1% (active). Further, the growth is -96.1% (active) with MALME-3M melanoma; 2.56% (active) in the test on MDA-MB-231 breast; -69.4% (active) in the test on SF-268 CNS; -97.1% (active) in the test on SF-295 CNS; -96.2% (active) in the test with SF-539 CNS; -83.5% (active) with M14 melanoma.
Turning to `CCN(CC)Cc1cc(Nc2cc(C(F)(F)F)c(C#N)c3nc4ccccc4n23)ccc1O`, the growth in the test with NCI-H23 lung was 17.2%; in the test with NCI-H226 lung, 16.5%; in the test with NCI-H322M lung it was 16.3%; in the test with HOP-62 NSCLC, 14%; in the test on NCI-H460 lung, 6.25% (active); in the test with HOP-92 NSCLC, -30.2% (active). Also, the growth was -55.3% (active) in the test with NCI-H522 lung; 6.97% (active) with A549/ATCC NSCLC; 11.9% in the test on 786-0 renal; -31.4% (active) in the test on COLO 205 colon; 25.1% in the test on DU-145 prostate; 11.3% in the test with K-562 leukemia. Moreover, the growth was -8.6% (active) in the test on MDA-MB-231 breast; 0.263% (active) with RXF 393 renal; 26.7% in the test with SF-268 CNS; 5.79% (active) in the test with SF-295 CNS; 5.91% (active) in the test on SF-539 CNS; 24.3% with M14 melanoma.
